Assay outcomes from PubChem BioAssay.
Only a selection was taken, and hits are over-represented in it overall.
CBX7 inh: inhibitors of human CBX7 binding to H3K27me3 peptide; AlphaScreen His6-CBX7 / biotin-H3K27me3 peptide binding; active compounds read low; normalised signal (fraction of DMSO) (concentration not given with the values); actives 1.1% (n = 66,000); in the data active = normalised signal below about 0.5
Target sequence (O95931 whole entry, looked up): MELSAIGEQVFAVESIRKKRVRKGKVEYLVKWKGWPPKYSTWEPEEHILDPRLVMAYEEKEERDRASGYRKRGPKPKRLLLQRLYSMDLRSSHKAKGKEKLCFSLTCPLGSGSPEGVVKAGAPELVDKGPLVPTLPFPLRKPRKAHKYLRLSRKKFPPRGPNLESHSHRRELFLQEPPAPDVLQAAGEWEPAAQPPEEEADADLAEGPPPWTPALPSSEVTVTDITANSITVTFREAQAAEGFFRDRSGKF
* hit, by the source's call.

SMILES	CBX7 inh
COc1ccc(CNCCc2c(C)[nH]c3ccc(OC)cc23)c(F)c1	0.616
CCc1ccc(NC(=O)CN2C(=O)CN=C(c3ccccc3)c3cc(Br)ccc32)cc1	0.765
CC1N=C(c2ccccc2F)c2cc(Cl)ccc2N(CC(=O)Nc2ccc(N(C)C)cc2)C1=O (centres undefined)	0.271*
COc1ccc2[nH]c(C)c(CCNCC(C)(C)C)c2c1	1.13
C#CCN1CCC2=C(C1)c1c(O)cc(C(C)C(C)CCCCC)cc1OC2(C)C (centres undefined)	0.649
CCOC(=O)C1(c2ccccc2)CCN(CC(=O)Nc2cccc(Cl)c2)CC1	0.354*
COc1ccc2[nH]c(C)c(CCNCc3ccc4ccccc4n3)c2c1	0.545
COc1ccc(CCNC(=O)CN2C(=O)CN=C(c3ccccc3)c3ccccc32)cc1OC	1.1
COc1ccc2[nH]c(C)c(CCNCc3cccc4ccccc34)c2c1	0.588
COc1ccc2[nH]c(C)c(CCNCc3ccc(OC(F)(F)F)cc3)c2c1	0.419*
CCOc1ccc(CN(CCc2ccc3c(c2)OCO3)Cc2ccccc2)cc1	1.07
COc1ccc2c(c1OC)CCCC2CCN1CC=C(c2ccc(Cl)cc2)CC1 (centres undefined)	0.782
COc1ccc2[nH]c(C)c(CCNCc3ccc(F)cc3)c2c1	0.505
COc1ccc(CN2CCN(Cc3ccccc3Cl)CC2)cc1	0.963
CCOc1cc(CNCCc2c(C)[nH]c3ccc(OC)cc23)ccc1OC	0.723
COc1ccc(F)c(CNCCc2c(C)[nH]c3ccc(OC)cc23)c1	0.373*
CCC(C(=O)Nc1cccc(OC)c1)N1C(=O)CN=C(c2ccccc2)c2ccccc21 (centres undefined)	0.844
O=C(c1ccccc1)N1CC2C(Nc3ccccc31)C1CCN2CC1 (centres undefined)	0.931
CCCCCOc1ccc(C2SCC(=O)Nc3c2c(C)nn3-c2ccccc2)cc1 (centres undefined)	0.859
CC(=O)c1ccc(C(=O)Nc2ccc(Br)cc2C(=O)c2ccccc2Cl)cc1	0.958
Cc1nn(-c2ccccc2)c2c1C(c1ccc(OCc3ccccc3)cc1)SCC(=O)N2 (centres undefined)	0.791
COc1ccc2[nH]c(C)c(CCNCc3cccc(C(F)(F)F)c3)c2c1	0.201*
COc1ccc(/C=C/c2nc3ccccc3c(=O)n2-c2ccc(F)c(Cl)c2)cc1O	1.14
CNc1ccc(Br)cc1C(=O)c1ccccc1Cl	1.14
COc1ccc2[nH]c(C)c(CCNCc3cccc(F)c3)c2c1	0.51
